# In the OligoGym collection:
# Molecular target: POLH
# Test: pooled miR-30 sensor sort-seq; sequence = guide strand
# Conditions: shRNA
# Note: reference of the scale not given here.
row,Sequence,sensor-assay potency score (higher = more potent)
1,TTGCTTTAGAGGATTCTTCTAG,-0.177
2,TACACGAATGCTCACAACCAGC,-1.33
3,TTGTACTGTACAACTGCACAAG,-0.852
4,TAACTTTCTGCCTTTCTGCAGC,-0.259
5,TATTGTGTGAAATTCCAGCTGA,0.557
6,TAACTTCTTAGCATCATCTGCC,0.509
7,TAGAAGCAGACTTTTCTGCTTA,0.259

# Molecular target: POLN
# Test: as above
# Conditions: shRNA
row,Sequence,sensor-assay potency score (higher = more potent)
1,TGACTTGATCTTGTGAACCTGC,0.614
2,TTGCTCGTTATAAGAAACCGTT,-0.677
3,TTCATTATTTATATTCTCCATT,-0.758
4,TAATGGATGAAGGTCTCGCAGA,-0.869
5,TTTTTGGTCAGCAGACAGCTGA,-1.02
6,TTGATCTTGTGAACCTGCCTGT,0.754
7,TTGCCATAAACCATAATCCTTC,-1.02
8,TTATAAGAAACCGTTCTCCTGC,0.596
9,TTTGTTTACTTGTTTTCTCTGA,-0.00359
10,TTTACTAACACCACAATTCCTC,-0.28
11,TCTATTTGAATGTAGATGCATG,-0.558

# Molecular target: POLR2B
# Test: as above
# Conditions: shRNA
row,Sequence,sensor-assay potency score (higher = more potent)
1,TTTCTCTTTAGTAACACCAGGC,-0.352
2,TATCAAACCATCATCATCCAGC,-0.225
3,AAGATTGCAAACATGAACCTGA,0.822
4,TATTATGCAACTGTCTTGGTTT,-0.109
5,TAGTGCAACATTCTGTTCTTGG,0.768
6,TTTTACAAAATTTATATCCTTC,0.417
7,TTCTAAAATATCTCTGTCGGAC,-0.797
8,TTTTCTCTTTAGTAACACCAGG,-1.3
9,TAGGAACTGATTACAATCCAGC,-0.664
10,TAAAAGATTAGAAATCTTCTGC,0.528
11,TATATGTGGAACAATAAGCTAC,-0.462
12,TTCTTTTTGTAAAACTTCCTTT,-0.613

# Molecular target: POLR3B
# Test: as above
# Conditions: shRNA
row,Sequence,sensor-assay potency score (higher = more potent)
1,TATATGAGTCTGTTGCTCCTTT,0.252
2,TTTCCTTGTAGCAGCATCCAAC,-0.877
3,TTAAGTACCACATAGGGTCAGC,-0.683
4,TAAATTTTTTGAACAAGTCTTC,-0.054
5,TAACAATGAAGTAGCCACCTGG,-0.287
6,TATCCTTTAGGTCACATCCATC,-1.12
7,TAGCTCATCACAGCAACTGTTG,-0.674
8,TTTATTAATTGTGTGTTCGTAC,0.467
9,TTGGTGTATCGTTTCAACGTAC,-0.297
10,TTACATTGAAGCTTTCTTCAAC,0.0741
